OTUD3 block = human OTUD3 deubiquitinase inhibition | Q5T2D3 | purified OTUD3, Ub-rhodamine fluorescence, 2 h | inhibition, % at 25 µM | hit rate 0.7% among 47,000
USP10 inh = human USP10 deubiquitinase inhibition; AID 1645856; Q14694; hit rate 1.1% among 47,000; purified USP10, Ub-rhodamine fluorescence, 60 min; inhibition, % at 20 µM
UCHL1 block = inhibitors of human UCHL1 deubiquitinase | P09936 | purified UCHL1, Ub-rhodamine cleavage fluorescence | inhibition, % at 20 µM | hit rate 0.2% among 47,000 | AID 1645859
USP7 inh = human USP7 deubiquitinase inhibition. purified USP7, Ub-rhodamine cleavage fluorescence. inhibition, % at 20 µM. hit rate 0.3% among 47,000. AID 1645854
Target sequence (Q93009 whole entry, looked up): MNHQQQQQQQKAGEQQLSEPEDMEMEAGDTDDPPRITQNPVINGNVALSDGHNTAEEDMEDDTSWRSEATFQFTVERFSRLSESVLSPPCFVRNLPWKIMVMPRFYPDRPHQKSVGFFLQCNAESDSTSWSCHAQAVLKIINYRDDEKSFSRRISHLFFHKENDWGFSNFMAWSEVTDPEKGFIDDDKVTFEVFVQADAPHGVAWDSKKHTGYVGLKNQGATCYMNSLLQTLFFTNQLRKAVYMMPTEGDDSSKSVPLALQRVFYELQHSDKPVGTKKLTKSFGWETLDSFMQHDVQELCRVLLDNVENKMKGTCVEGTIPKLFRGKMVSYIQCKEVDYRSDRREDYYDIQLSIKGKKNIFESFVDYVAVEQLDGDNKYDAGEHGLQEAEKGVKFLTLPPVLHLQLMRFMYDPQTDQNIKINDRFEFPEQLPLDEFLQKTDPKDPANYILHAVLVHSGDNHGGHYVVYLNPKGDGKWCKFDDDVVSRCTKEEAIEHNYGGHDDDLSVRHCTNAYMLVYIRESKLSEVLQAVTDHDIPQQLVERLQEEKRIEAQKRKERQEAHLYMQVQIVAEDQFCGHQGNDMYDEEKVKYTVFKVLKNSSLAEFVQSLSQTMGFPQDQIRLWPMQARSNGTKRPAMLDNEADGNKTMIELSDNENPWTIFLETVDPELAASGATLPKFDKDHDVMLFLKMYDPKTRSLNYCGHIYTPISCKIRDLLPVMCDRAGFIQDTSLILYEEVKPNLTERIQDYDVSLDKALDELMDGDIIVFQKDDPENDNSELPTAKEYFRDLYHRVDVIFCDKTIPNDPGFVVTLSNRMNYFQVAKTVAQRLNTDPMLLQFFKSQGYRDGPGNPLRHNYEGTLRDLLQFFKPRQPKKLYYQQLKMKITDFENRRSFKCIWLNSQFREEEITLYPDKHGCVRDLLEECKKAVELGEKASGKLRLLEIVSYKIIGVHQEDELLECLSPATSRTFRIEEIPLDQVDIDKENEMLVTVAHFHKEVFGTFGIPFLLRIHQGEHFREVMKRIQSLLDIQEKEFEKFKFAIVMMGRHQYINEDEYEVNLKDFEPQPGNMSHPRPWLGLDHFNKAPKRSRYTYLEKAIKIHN
USP28 block = human USP28 deubiquitinase inhibition; Q96RU2; purified USP28, Ub-rhodamine cleavage fluorescence, 30 min; inhibition, % at 25 µM; hit rate 3% among 47,000; AID 1645857
* marks the source's active call; other numbers are inactive results; x = no result shown. In the library only some 4.2% were active in any assay of this set; here they are far more common. No stated cut-off is given here; in the data, active means inhibition above about 30%; inactive means the rest.

SMILES	OTUD3 block	USP10 inh	UCHL1 block	USP7 inh	USP28 block
Cc1nc(-c2ccc3c(c2)nnn3CCN2CCOCC2)no1	41*	-1	0	4	16
COc1ccc(-c2csc(-c3cc4c([nH]c3=O)CC(c3ccco3)CC4=O)n2)cc1 (stereo not given)	3	-6	-36	-34	-23
CCCn1c(=O)c2nscc2n(CC(=O)Nc2ccc(C)cc2F)c1=O	4	-5	1	0	9
CC(C(=O)NCc1ccccn1)n1cccc1C(=O)c1ccccc1 (stereo not given)	5	0	2	-2	2
CC(CC(=O)OCC(=O)Nc1ccc2[nH]c(=O)[nH]c2c1)c1ccccc1 (stereo not given)	-2	-2	0	2	31*
COc1ccc(-c2cc(C(F)F)n3ncc(C(=O)Nc4ccc5c(c4)OCCO5)c3n2)cc1	2	3	3	4	5
O=C(Cn1cc(C(=O)c2ccc(F)cc2)c(=O)c2ccccc21)Nc1ccc2c(c1)OCO2	16	47*	4	19	12
Oc1cc(O)cc(/C=C/c2ccc(O)c(O)c2)c1	47*	-4	1	-140	49*
Cn1c(C(=O)NCCc2c[nH]c3ccccc23)cc2sccc21	-7	3	6	-12	39*
Cc1ccc(S(=O)(=O)N(CC#N)c2nc3nc(C)c(Cl)c(C)n3n2)cc1	15	-2	1	0	33*
O=c1c(NCc2ccc(F)cc2)nccn1-c1ccc2c(c1)OCCO2	2	0	2	0	19
O=C(Cc1nnc(NC(=O)Nc2ccc3c(c2)OCO3)s1)NCc1ccccc1	7	34*	1	14	8
COc1cccc(-n2nnc(C(=O)Nc3ccc(C)c(C)c3)c2C)c1	13	6	6	-24	58*
Cc1cc(=O)n(CC(=O)Nc2ccccc2F)c(N2CCCCC2)n1	-4	3	0	-13	-7
N#Cc1ccc(-c2ccc(S(=O)(=O)C3CCN(CC(=O)c4ccc(F)cc4)CC3)cc2)cc1	-28	-11	-9	-10	-29
Cc1ccc(NC(=O)CSc2nnc(Cc3cccc4ccccc34)n2C)c(C)c1	12	-3	3	-35	49*
CC(=O)O[C@@H](C/C=C(\C)C(=O)O)[C@@H](C)[C@H]1C[C@H](OC(C)=O)[C@@]2(C)C3=CC[C@H]4C(C)(C)[C@H](O)CC[C@]4(C)C3=CC[C@]12C	17	52*	3	14	45*
Cc1ccccc1NC(=O)CNc1ccc(C#N)cc1	-6	-5	0	-3	0
COc1ccc(C(=O)COC(=O)c2ccccc2NS(=O)(=O)c2ccc(O)c([N+](=O)[O-])c2)cc1	36*	63*	5	24	60*
Cc1ccc(Cl)cc1NC(=O)Cn1c(=O)n(CCC(=O)NC2CCCC2)c(=O)c2ccccc21	11	3	3	1	15
O=C(CSc1ccc(-c2ccccc2)nn1)Nc1ccc(F)c([N+](=O)[O-])c1	-4	29	0	19	4
Cc1ncncc1C(=O)N1CCCC(C)(c2ncc(Cc3cccc(F)c3)o2)C1 (stereo not given)	82*	2	4	1	3
Cc1ccccc1CNC(=O)c1nnc(C(=O)Nc2ccc(F)cc2)s1	16	9	0	7	19
CCOc1ccccc1C1CC(=O)Nc2ccc3ccccc3c21 (stereo not given)	5	15	89*	8	5
O=C(c1ccco1)N(Cc1ccccc1Cl)c1ccccn1	9	0	2	-1	11
SMILES	OTUD3 block	USP10 inh	UCHL1 block	USP7 inh	USP28 block
O=C(NC1CC1)c1nc(Cn2c(C(F)F)nc3ccccc32)no1	-3	0	-4	-1	-4
Cc1ccccc1CNC(=O)C1CCN(c2ccncc2)CC1	-6	0	-1	0	-6
O=C(O)c1ccccc1C(=O)Nc1ccc(SC(C(=O)Nc2cccc(Cl)c2Cl)c2ccccc2)cc1 (stereo not given)	-10	5	-1	-2	-4
O=C(Nc1cccnc1)c1ccc(Oc2ccccc2)cc1	3	4	1	-23	44*
CCOc1cccc(-c2noc(-c3nn(-c4ccccc4)ccc3=O)n2)c1	40*	24	7	21	70*
COc1cc(NC(=O)c2ccc3nc(-c4ccccc4)cn3c2)cc(OC)c1	5	-1	0	-1	4
COc1cccc(NC(=O)Cc2sc(Nc3cc(C)cc(C)c3)nc2O)c1	5	18	1	0	4
Cc1nc(-c2ccccc2F)sc1C(=O)Nc1cccnc1	-15	-2	0	1	11
O=C(COc1ccc(F)cc1Br)N1CCSc2ccccc21	12	4	2	-5	6
Cc1ccc(CSC2=NS(=O)(=O)c3ccccc3N2)cc1	11	6	2	0	57*
O=C(C(=O)N1CCCc2ccccc21)c1cn(CC(=O)N2CCCCC2)c2ccccc12	-5	0	-1	-6	x
COc1ccc(-c2nn3c(N4CCN(c5ccccn5)CC4)cc(C)nc3c2C)cc1	-5	1	2	2	x
COc1ccc(C(C)=O)c2cc(C#N)oc12	0	2	-38	-3	-2
CC(C(=O)NCc1ccc(F)cc1)n1cccc1C(=O)c1ccccc1 (stereo not given)	74*	-3	0	-40	8
O=C(COc1ccc(N2CC(C(=O)NCc3ccccc3)CC2=O)cc1)Nc1ccccc1Cl (stereo not given)	13	49*	0	26	12
O=C(Nc1cccc(S(=O)(=O)N2CCCC2)c1)c1ccc(N2CCOCC2)c([N+](=O)[O-])c1	12	4	9	8	41*
O=C(NCCc1c[nH]c2ccccc12)c1cc2sccc2n1Cc1ccccc1	-1	11	1	-11	0
O=C1c2c(O)cccc2C2(Oc3cccc4cccc(c34)O2)C2OC12 (stereo not given)	47*	34*	28	-6	60*
O=C(CSc1cn(Cc2ccccc2)c2ccccc12)Nc1ccc2c(c1)OCCO2	21	12	7	0	60*
CSc1ccc(CNC(=O)CC2CCN(S(=O)(=O)c3ccc(C)cc3)CC2)cc1	6	5	0	3	30*
CC(CNC(=O)c1nc(-c2ccc3c(c2)OCC(=O)N3C)no1)c1ccccc1 (stereo not given)	10	6	7	5	39*
CCOc1ccc2c(c1)c(=O)c(C(=O)c1ccc(C)cc1)cn2CC(=O)Nc1ccc(OC)c(OC)c1	36*	48*	15	26	40*
COc1ccc(C(=O)N2CC[C@@H]3CN(CC(C)C)S(=O)(=O)[C@@H]3CC2)cc1	7	0	1	2	11
C=CCc1ccc(O[C@H]2O[C@@H](CO[C@@H]3O[C@@H](C)[C@H](O)[C@@H](O)[C@H]3O)[C@H](O)[C@@H](O)[C@@H]2O)c(OC)c1	0	-2	0	3	7
Cc1c(C)c2ccc(OCC(=O)N3CC[C@@]4(O)CCCC[C@H]4C3)cc2oc1=O	14	-2	2	2	15
